# Measured values: ChEMBL document CHEMBL3988442, “University of Dundee, Small-Polar-MMV Screening Library” (2021)
# About 13,000 (27%) of roughly 48,000 compounds showed an effect of 50% or more. The list shows a part of the results.
# System: Wolbachia pipientis
# Experiment: Anti-Wolbachia Cell-Based Screen
# Assay type: functional
# Parameters: scale not given: in the data most compounds retested in dose-response had high values
# Conditions: 5 µM
row,SMILES,Percent Effect
1,CCC(=O)NC1CCCN(C(=O)Nc2cc(-c3ccccc3)on2)C1 (stereo not drawn),-16.23%
2,CN(C(=O)CSc1ccccn1)C1CCCN(CCc2ccccc2)C1 (stereo not drawn),-2.321%
3,COc1ccccc1N1CCC(CNCc2cccc(O)c2)C1 (stereo not drawn),-3.366%
4,Cc1cccc(NC2CCN(C(=O)Nc3ccncc3)CC2)n1,110.6%
5,CCOc1ccc(CNC(C)c2cccc(S(=O)(=O)NC)c2)cc1 (stereo not drawn),0.3734%
6,COc1ccc(C(CO)NC(=O)Nc2cccc(C#N)c2)cc1 (stereo not drawn),-8.791%
7,O=C(NCCN1CCCCCC1=O)NCc1ccc(Cl)s1,-3.851%
8,Cc1nc(CN2C[C@@H](NC(=O)C3CCC3)[C@H]3COC[C@H]32)cs1.O=C(O)C(F)(F)F,-15.38%
9,COc1ccc(S(=O)(=O)NCC(C)(O)c2cccs2)cc1Cl (stereo not drawn),0.9761%
10,O=C1CCCN1CCN1CCCCC1Cn1cccn1 (stereo not drawn),-13.35%
11,COc1ccc(C(=O)Nc2cc(CC(C)C)nn2C)cc1,109.3%
12,NC(=O)N1C[C@@H]2CN(C(=O)c3ccco3)C[C@@H]2C1,-28.89%
13,N#Cc1ccc(S(=O)(=O)Nc2ccccc2C#N)cn1,-3.183%
14,COc1ccc(Cn2ccnc2)cc1F,137.9%
15,Cc1ccc(C(=O)N2C[C@H]3CCC[C@@]3(COCc3ccncc3)C2)cn1.O=C(O)C(F)(F)F.O=C(O)C(F)(F)F,-7.119%
16,CN1CCO[C@@H]2CN(S(=O)(=O)c3ccccc3F)CC[C@@H]2C1.O=C(O)C(F)(F)F,-5.27%
17,CCCn1nnnc1CSCc1cn2c(C)cccc2n1,8.521%
18,CNC(=O)N1CC[C@@H]2CN(Cc3ccccc3)S(=O)(=O)[C@@H]2CC1,102%
19,CC(=O)N[C@@H]1CN(C(=O)c2cc3sccc3[nH]2)C[C@H]1c1ccc(C)o1,26.08%
20,CCC(C)N(Cc1ccncc1)C(=O)CCSC (stereo not drawn),-18.32%
21,Cc1cccc(C(C(=O)N2CCN(C(=O)c3ccc[nH]3)CC2)N(C)C)c1 (stereo not drawn),8.522%
22,CCOc1ccc(S(=O)(=O)NCCc2ccc(N(C)C)cc2)cc1C,13.74%
23,CSC(C)C(=O)NCCC(=O)N1CCN(c2ccccn2)CC1 (stereo not drawn),112.5%

row,SMILES,Percent Effect
1,CN(C)CCn1ccc2ccc(NC(=O)c3ccncc3F)cc21,-14.36%
2,COc1cccc(CN(C)C(=O)CCC(=O)c2ccccc2)c1OC,-10.25%
3,CCc1ncc(-c2cn(CCSc3ncn[nH]3)nn2)cn1,-12.01%
4,CC(C)(C)NC(=O)N1CCC(Oc2ccc(C(F)(F)F)cn2)CC1,116.4%
5,CN(C)S(=O)(=O)c1cccc(CNc2cc(CO)ccc2Cl)c1,-35.79%
6,CC(C)CN1C(=O)C2(CCN(Cc3ccoc3)C2)c2ccccc21.O=C(O)C(F)(F)F (stereo not drawn),60.6%
7,CC(C)COC(C)C(=O)NCc1ccc(OC(C)C)nc1 (stereo not drawn),0.7864%
8,OCCN1CCN(Cc2cn(-c3ccccc3)nn2)CC1,-6.326%
9,Cc1oc(NC(=O)C(C)N2CCN(C(C)(C)CO)CC2)c(C#N)c1C (stereo not drawn),-7.519%
10,CC(C)Oc1cc(N2CCCC(O)C2)nc(N)n1 (stereo not drawn),-24.67%
11,CCCN1C[C@H]2CC[C@@H]1CN(Cc1cccc(-n3cccn3)c1)C2,-7.313%
12,CCN(C(c1cccnc1)c1ccc(F)cc1F)S(C)(=O)=O (stereo not drawn),-3.142%
13,CCS(=O)(=O)CC(C)N(C)C(=O)NCCc1cccc(F)c1F (stereo not drawn),-8.987%
14,CC(OCC1CC1)C(=O)Nc1nccn1Cc1ccccc1 (stereo not drawn),-19.61%
15,CN(C)C(=O)N1CCC2(CC1)CNc1ccc(F)cc12.Cl,-3.877%
16,NC(=O)NC(CC(=O)NCCc1cccc(F)c1)c1ccccc1 (stereo not drawn),-0.165%
17,c1cc(CNCC2CNc3ccnn3C2)cc(OC2CCCCC2)n1 (stereo not drawn),87.88%
18,Cc1ccc(C(=O)NC(C)Cn2cccn2)c(=O)[nH]1 (stereo not drawn),-0.2392%
19,Cc1noc(CN2CCN(C(C)C(=O)NCc3cccs3)CC2)n1 (stereo not drawn),10.97%
20,Cc1ccc(N2CCC3(CCN(Cc4csc(C)n4)C3=O)C2)nn1 (stereo not drawn),95.91%
21,N#Cc1cnc2ccccc2c1N1CCN(C(=O)C2CCC2)CC1,4.022%
22,O=S(=O)(c1c(F)cccc1F)N1CCC(Cn2cccn2)CC1,15.84%
23,Cc1cc(C)cc(C(=O)Nc2ccc(CC3CC(=O)NC3=O)cc2)c1 (stereo not drawn),-7.063%

row,SMILES,Percent Effect
1,COc1cc(C)ccc1OCC(=O)NS(=O)(=O)c1ccc(Br)s1,133.3%
2,CC(C)CC(C#N)NC(=O)COC1CCCCC1 (stereo not drawn),-4.996%
3,Cc1noc(C)c1CNC(=O)N1CCN(CC2CC2)CC1,-3.03%
4,Cl.O=C1NCCCCC1NCc1csc(-c2ccc(F)cc2)n1 (stereo not drawn),-5.681%
5,N#Cc1cc(NC(=O)c2ccccc2)ccc1N1CCC(O)CC1,8.386%
6,COCCCNC(=O)Cc1cc(-c2ccc(Cl)cc2)on1,18.42%
7,CNc1cc2c(nn1)CCN(C(=O)c1cccc3c1OCO3)C2,-1.864%
8,COCCC(=O)N1Cc2[nH]nc(COc3cccnc3)c2C1,-7.677%
9,Cc1cnc(N2CC[C@H]3[C@@H]2CCC(=O)N3c2ccccc2)nc1.O=C(O)C(F)(F)F,112.6%
10,COCC(=O)N1CCC(c2noc3nc(C)cc(C(F)(F)F)c23)CC1,-9.714%
11,Cc1ccc(CN2CCOCC2)cc1NC(=O)c1ccsc1,-4.906%
12,O=C(CC1COCCN1)NCCc1nc(-c2ccccn2)no1 (stereo not drawn),-14.35%
13,O=C(O)C(F)(F)F.O=C(c1ccc(F)cc1)N1C[C@@H]2CCN(c3cccnc3)C[C@@H]2C1,11.69%
14,Cc1cncc(C2CCCN(C(=O)c3cccn3C)C2)n1 (stereo not drawn),5.721%
15,COc1ccc(CCC(=O)NC2CCC(O)CC2)cc1OC (stereo not drawn),-0.04658%
16,CCNC(=O)NC(=O)CN1CCOC(c2ccccc2Cl)C1 (stereo not drawn),0.5373%
17,CCOC[C@]12COC[C@H]1CN(Cc1ccc3c(c1)OCO3)C2.O=C(O)C(F)(F)F,94.03%
18,CS(=O)(=O)N1Cc2cnn(CC3CC3)c2C(COCC2CC2)C1.O=C(O)C(F)(F)F (stereo not drawn),-10.17%
19,Cc1noc(C)c1CN1CCn2c(COC(C)C)nnc2C1,-15.51%
20,Cc1ccc(F)cc1CC(=O)N1CC[C@@]2(O)CCNC[C@H]2C1,-17.57%
21,CCc1nc(N2CCN(c3ncccc3C#N)CC2)c2cnn(C)c2n1,-1.782%
22,Cc1nnc(C(C)N2CCc3[nH]c4ccc(Cl)cc4c3C2)o1 (stereo not drawn),96.73%
23,CCN1CCn2c(C)cnc2C12CCN(C(=O)CC(C)C)CC2.O=C(O)C(F)(F)F.O=C(O)C(F)(F)F,-11.73%

row,SMILES,Percent Effect
1,CN1C[C@H](O)[C@]2(CCN(Cc3ccc(F)c(F)c3)C2)S1(=O)=O,108.2%
2,CS(=O)(=O)N1CC2(CCN(CC3CCCCC3)C2)Cc2ccccc21 (stereo not drawn),112.5%
3,Cn1cc(C2CCCN2C(=O)Cc2n[nH]c3ccccc23)cn1 (stereo not drawn),-7.231%
4,CN1C(=O)C2(CCN(C(=O)c3ccccc3)CC2)c2cc(F)ccc21.Cl,-1.303%
5,O=C(COc1coc(CN2CCCCC2)cc1=O)Nc1ccccc1Cl,12.81%
6,COc1ccccc1CC1CCCN(CC(=O)NC2CC2)C1 (stereo not drawn),10.43%
7,CC(C)Cn1cc(NC(=O)NC(C)(C)c2nccs2)cn1,-7.007%
8,CC(C)c1nc(CN2CCC(CO)CC2)cs1,-12.85%
9,Cc1c(O)oc(-c2ccc(Br)cc2)nc1=O,-7.091%
10,CC(Sc1nncn1C)C(=O)NCCCOc1ccc(F)cc1 (stereo not drawn),7.065%
11,CCc1noc(CN(C)Cc2cc(Br)ccc2OC)n1,4.438%
12,CSCCCN1C[C@H]2CC[C@@H]1CN(Cc1[nH]cnc1C)C2,27.65%
13,Cc1nc(C2CCN(S(=O)(=O)c3ccc4c(c3)CCO4)CC2)n[nH]1,0.09354%
14,O=c1[nH]c(NCc2cccc(OC(F)F)c2)nc2c1CCNC2,-5.963%
15,O=C(CCn1c(=O)oc2ccccc21)NCC(O)c1ccc(Cl)cc1 (stereo not drawn),131.9%
16,O=C(NC(Cc1ccsc1)c1nccs1)C1CCOCC1 (stereo not drawn),-7.907%
17,CCC(=O)N1CC[C@H]2[C@H](C[C@@H](Cn3cccn3)N2c2nccs2)C1.O=C(O)C(F)(F)F.O=C(O)C(F)(F)F,119.1%
18,O=C(O)[C@]12CCCN(Cc3ccccn3)[C@@H]1CCN(c1cnccn1)C2,-12.33%
19,O=C1NC(=O)c2c3c(nc(O)c21)CCCC3,98.35%
20,CC(C)COc1cncc(NCC(O)c2ccco2)n1 (stereo not drawn),9.809%
21,CN(CC1(CO)CC1)C(=O)C1CCC(=O)N(Cc2ccc(Cl)cc2)C1 (stereo not drawn),-2.442%
22,Cc1ccc(-n2ncc(C(=O)NC3CC(C)(C)NC(C)(C)C3)c2N)cc1,174.2%
23,O=C(CCCn1cncn1)N1CCCC1c1noc(C2CC2)n1 (stereo not drawn),94.63%

row,SMILES,Percent Effect
1,Cc1nn(C)c2nc(N3CCN(Cc4nccn4C)CC3)sc12,103.8%
2,COc1cccc(CNCc2nnc3n2CC(C(F)(F)F)CC3)c1 (stereo not drawn),-16.12%
3,Cn1c(=O)c2cc(C(=O)NCc3ccncc3)ccc2n(C)c1=O,119.1%
4,Cc1noc(CN(C)CC2CCN(CCO)CC2)n1,3.042%
5,O=C1CNc2ncnc(Nc3cnn(Cc4cccc(F)c4)c3)c2N1,115.2%
6,Cc1ccc(C(=O)N2CCN(C(=O)NC(C)Cn3ccnc3)CC2)o1 (stereo not drawn),0.8524%
7,CC1c2ncc(Cn3cccn3)n2CCN1S(C)(=O)=O.O=C(O)C(F)(F)F (stereo not drawn),89.72%
8,CCS(=O)(=O)N1Cc2ncn(CC3CC3)c2C(COCC2CC2)C1.O=C(O)C(F)(F)F (stereo not drawn),98%
9,CCS(=O)(=O)N1CCc2nc(N3CCOCC3)nc(N(C)C)c2CC1,-7.887%
10,CNS(=O)(=O)c1cccc(CNc2nccc(C(F)(F)F)n2)c1,-7.88%
11,CC(C)(C)C(=O)NCC(=O)NCC1CCCS1 (stereo not drawn),-13.47%
12,Cc1cc(N2CCOC(CN)C2)nc(-c2ccccc2)n1 (stereo not drawn),6.388%
13,COc1cccc(OC2CN(C(=O)CCn3cnc4ccccc43)C2)c1,-24.05%
14,CCC(C)(C)NCc1nc(C(C)(C)NC(=O)OC(C)(C)C)no1,2.253%
15,CCc1cc(NC(=O)N2CCC(Oc3cccnc3)C2)n(C)n1 (stereo not drawn),-19.7%
16,Cc1ccc(OCC(O)CN2CCC(Cn3cc(C)cn3)CC2)cc1 (stereo not drawn),122.4%
17,O=C(Cc1ccccc1)N1CCC(c2nnc(-c3ccccn3)o2)CC1,100.4%
18,CCCC(=O)N1CCC(C(=O)NCCN2CCC(C)CC2)CC1,2.916%
19,CCc1nc(CNC(C)(CO)C2CCCCC2)no1 (stereo not drawn),105.4%
20,O=c1oc(-c2ccc(F)cc2)nn1CCS(=O)(=O)c1ccccc1,3.372%
21,O=C(CCOc1ccc(F)cc1)N1CCCC1Cn1cccn1 (stereo not drawn),126.4%
